Measurements reported in the supplement of paper PMC10849652.
The full data set covers some 7,900 targets. This sample favours those with a hit. About 0.6% of all pairs of compound and target were hits. A number with no mark means an inactive call.

Tests used:
Assay in all cases: log2 fold change, soluble protein after heating vs DMSO (PISA); higher = thermal stabilisation; K562 cells, 10 uM, 30 min; active = over 0.2 and 3.5 SD of the protein, either way, in both replicates (recomputed)
[1] = compound: COC1=CC=C(C=C1)CN2C=CC3=C2C=C(C=C3)C(=O)NO
Summary of the method: (§1)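 Quantification of soluble protein used TMTpro 16plex LC-MS/MS, with channel sums equalised. Samples were the supernatant after 21,000xg for 90 min of pooled aliquots from K562 cells (2×10^6 cells/mL) treated with 10 μM compound for 30 min, heated for 3 min over 48°C-58°C, and extracted in PBS with 0.5% NP-40 at 4°C. Values, from duplicates, describe thermal stability against control samples on a log2 fold-change scale.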

[2] = compound: CON(C)C(=O)N1N=C(c2cc(F)ccc2F)S[C@@]1(CCCN)c1ccccc1 [filanesib]
Summary of the method: as §1

[3] = compound: CO[C@H]1C[C@@H]2CC[C@@H](C)[C@@](O)(O2)C(=O)C(=O)N2CCCC[C@H]2C(=O)O[C@H]([C@H](C)C[C@@H]2CC[C@H](n3cnnn3)[C@H](OC)C2)CC(=O)[C@H](C)/C=C(\C)[C@@H](O)[C@@H](OC)C(=O)[C@H](C)C[C@H](C)/C=C/C=C/C=C/1C [zotarolimus]
Summary of the method: as §1

[4] = compound: COc1cc(C(=O)O)ccc1NC(=O)[C@@H]1N[C@@H](CC(C)(C)C)[C@](C#N)(c2ccc(Cl)cc2F)[C@H]1c1cccc(Cl)c1F [idasanutlin]
Summary of the method: as §1

[5] = compound: COc1cc(Nc2ncc3c(n2)-c2ccc(Cl)cc2C(c2c(F)cccc2OC)=NC3)ccc1C(=O)O [alisertib]
Summary of the method: as §1

[6] = compound: COc1cc2nc(-c3cc(F)ccc3O)nc(N[C@@H]3CNC[C@H]3C(C)(C)O)c2cc1OC
Summary of the method: as §1

[7] = compound: COc1cc2ncnc(Nc3ccc(F)c(Cl)c3)c2cc1OCCCN1CCOCC1 [gefitinib]
Summary of the method: as §1

[8] = compound: COc1cccc2cc(-c3nc([C@H]4CC[C@H](C(=O)O)CC4)n4ncnc(N)c34)[nH]c12
Summary of the method: as §1

[9] = compound: CS(=O)(=O)CCNCc1ccc(-c2ccc3ncnc(Nc4ccc(OCc5cccc(F)c5)c(Cl)c4)c3c2)o1 [lapatinib]
Summary of the method: as §1

[10] = compound: CS(=O)(=O)N1CCN(Cc2cc3nc(-c4cccc5[nH]ncc45)nc(N4CCOCC4)c3s2)CC1 [pictilisib]
Summary of the method: as §1

[11] = compound: CS(=O)(=O)c1ccc(-c2cnc(N)c(C(=O)Nc3ccccc3)n2)cc1
Summary of the method: as §1

[12] = compound: C[C@@H](Oc1cc(-c2cnn(C3CCNCC3)c2)cnc1N)c1c(Cl)ccc(F)c1Cl [crizotinib]
Summary of the method: as §1

[13] = compound: C[C@@H]1COCCN1C2=NC(=NC(=C2)C3(CC3)S(=O)(=O)C)C4=C5C=CNC5=CC=C4
Summary of the method: as §1

[14] = compound: C[C@H](C1=CC=C(C=C1)C(=O)NC2=C3C=CNC3=NC=C2)N
Summary of the method: as §1

[15] = compound: C[C@H](Nc1ncnc2nc[nH]c12)c1cc2cccc(Cl)c2c(=O)n1-c1ccccc1 [duvelisib]
Summary of the method: as §1

[16] = compound: Cc1cc(Nc2cc(CN3CCOCC3)c3nc(C)c(Cc4ccc(Cl)cc4F)n3n2)n[nH]1 [gandotinib]
Summary of the method: as §1

[17] = compound: Cc1cc(Nc2cc(N3CCN(C)CC3)nc(Sc3ccc(NC(=O)C4CC4)cc3)n2)n[nH]1 [tozasertib]
Summary of the method: as §1

[18] = compound: Cc1cc(SCc2sc(-c3ccc(C(F)(F)F)cc3)nc2C)ccc1OCC(=O)O
Summary of the method: as §1

[19] = compound: Cc1ccc(-n2nc(C(C)(C)C)cc2NC(=O)Nc2ccc(OCCN3CCOCC3)c3ccccc23)cc1 [doramapimod]
Summary of the method: as §1

[20] = compound: Cc1ccc(C(=O)N(CCCN)[C@@H](c2nc3cc(Cl)ccc3c(=O)n2Cc2ccccc2)C(C)C)cc1 [ispinesib]
Summary of the method: as §1

Chain of UniProt O60701 (O60701 whole entry, looked up): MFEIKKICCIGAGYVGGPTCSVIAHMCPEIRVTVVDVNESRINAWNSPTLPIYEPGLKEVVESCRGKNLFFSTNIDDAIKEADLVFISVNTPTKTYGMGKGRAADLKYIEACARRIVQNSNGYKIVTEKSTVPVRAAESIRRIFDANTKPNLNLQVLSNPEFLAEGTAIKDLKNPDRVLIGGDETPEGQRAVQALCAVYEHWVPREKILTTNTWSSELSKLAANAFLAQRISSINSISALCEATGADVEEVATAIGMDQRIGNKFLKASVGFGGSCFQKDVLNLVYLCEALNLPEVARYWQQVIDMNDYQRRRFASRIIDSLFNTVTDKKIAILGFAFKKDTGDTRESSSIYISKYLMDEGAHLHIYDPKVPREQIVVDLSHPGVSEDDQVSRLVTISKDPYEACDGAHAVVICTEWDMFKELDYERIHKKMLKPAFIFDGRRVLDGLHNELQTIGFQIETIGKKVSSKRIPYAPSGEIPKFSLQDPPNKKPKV
Chain of UniProt O43156 (O43156 whole entry, looked up): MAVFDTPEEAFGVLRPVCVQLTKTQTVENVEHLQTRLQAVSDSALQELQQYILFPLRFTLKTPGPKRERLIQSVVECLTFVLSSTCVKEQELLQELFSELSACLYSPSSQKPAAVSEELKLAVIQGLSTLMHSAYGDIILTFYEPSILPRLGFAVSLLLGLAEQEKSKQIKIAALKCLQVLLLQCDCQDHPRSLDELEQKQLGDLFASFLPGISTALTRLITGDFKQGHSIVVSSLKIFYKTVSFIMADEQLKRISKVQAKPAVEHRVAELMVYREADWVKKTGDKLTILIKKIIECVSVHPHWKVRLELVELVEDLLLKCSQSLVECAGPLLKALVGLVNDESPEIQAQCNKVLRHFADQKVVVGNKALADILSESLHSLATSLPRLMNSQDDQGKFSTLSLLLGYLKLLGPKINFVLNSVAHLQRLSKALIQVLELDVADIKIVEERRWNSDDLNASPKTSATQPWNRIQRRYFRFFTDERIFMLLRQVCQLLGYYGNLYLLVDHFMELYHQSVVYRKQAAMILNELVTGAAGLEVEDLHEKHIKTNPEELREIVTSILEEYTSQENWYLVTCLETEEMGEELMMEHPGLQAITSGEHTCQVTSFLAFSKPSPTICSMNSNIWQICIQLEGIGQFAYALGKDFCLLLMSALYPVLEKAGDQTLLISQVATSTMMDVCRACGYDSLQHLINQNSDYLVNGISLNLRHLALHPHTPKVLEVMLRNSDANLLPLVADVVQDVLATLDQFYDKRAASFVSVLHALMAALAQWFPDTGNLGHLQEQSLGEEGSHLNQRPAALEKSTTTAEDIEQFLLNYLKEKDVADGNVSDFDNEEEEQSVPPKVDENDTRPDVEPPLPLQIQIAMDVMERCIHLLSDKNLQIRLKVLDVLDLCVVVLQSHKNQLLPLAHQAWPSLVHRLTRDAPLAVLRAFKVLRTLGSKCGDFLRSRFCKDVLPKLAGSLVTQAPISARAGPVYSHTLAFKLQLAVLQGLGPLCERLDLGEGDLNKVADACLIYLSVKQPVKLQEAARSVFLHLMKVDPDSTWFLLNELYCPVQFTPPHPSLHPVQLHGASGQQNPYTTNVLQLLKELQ
Chain of UniProt Q12768 (Q12768 whole entry, looked up): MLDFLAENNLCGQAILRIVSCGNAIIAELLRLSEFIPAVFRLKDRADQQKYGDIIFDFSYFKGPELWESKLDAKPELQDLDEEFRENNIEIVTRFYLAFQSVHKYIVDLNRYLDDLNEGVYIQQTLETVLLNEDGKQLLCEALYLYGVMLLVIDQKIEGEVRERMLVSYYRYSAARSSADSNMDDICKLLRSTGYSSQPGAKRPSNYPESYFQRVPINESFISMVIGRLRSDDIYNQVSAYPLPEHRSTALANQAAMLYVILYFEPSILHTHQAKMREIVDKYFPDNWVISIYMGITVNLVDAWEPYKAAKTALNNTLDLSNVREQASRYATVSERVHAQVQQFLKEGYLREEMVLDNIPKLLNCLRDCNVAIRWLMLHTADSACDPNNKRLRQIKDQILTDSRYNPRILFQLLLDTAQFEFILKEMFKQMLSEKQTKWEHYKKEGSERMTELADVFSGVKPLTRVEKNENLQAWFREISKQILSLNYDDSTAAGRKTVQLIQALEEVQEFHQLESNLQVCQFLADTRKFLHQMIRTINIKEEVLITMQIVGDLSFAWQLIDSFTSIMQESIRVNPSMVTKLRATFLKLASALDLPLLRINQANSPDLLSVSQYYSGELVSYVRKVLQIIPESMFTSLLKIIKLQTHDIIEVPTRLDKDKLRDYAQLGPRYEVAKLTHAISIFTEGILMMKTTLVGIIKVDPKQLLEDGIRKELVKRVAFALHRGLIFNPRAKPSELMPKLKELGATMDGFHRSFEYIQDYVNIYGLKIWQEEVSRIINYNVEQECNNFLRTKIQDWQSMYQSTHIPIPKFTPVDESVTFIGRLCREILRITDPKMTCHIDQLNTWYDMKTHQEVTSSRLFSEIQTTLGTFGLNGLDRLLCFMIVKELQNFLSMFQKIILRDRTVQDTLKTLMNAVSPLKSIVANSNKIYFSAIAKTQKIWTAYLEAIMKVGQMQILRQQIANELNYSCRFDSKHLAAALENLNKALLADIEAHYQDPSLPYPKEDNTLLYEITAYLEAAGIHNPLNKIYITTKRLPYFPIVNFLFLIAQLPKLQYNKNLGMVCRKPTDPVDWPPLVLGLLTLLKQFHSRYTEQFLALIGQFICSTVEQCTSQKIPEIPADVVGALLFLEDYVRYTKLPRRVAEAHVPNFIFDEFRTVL
Chain of UniProt P51809 (P51809 whole entry, looked up): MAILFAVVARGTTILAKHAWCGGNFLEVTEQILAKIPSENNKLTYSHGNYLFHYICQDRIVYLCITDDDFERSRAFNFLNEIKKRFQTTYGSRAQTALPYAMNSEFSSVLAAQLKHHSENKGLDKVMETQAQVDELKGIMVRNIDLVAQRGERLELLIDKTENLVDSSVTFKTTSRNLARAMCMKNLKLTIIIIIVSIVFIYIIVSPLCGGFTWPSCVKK
Chain of UniProt P11388 (P11388 whole entry, looked up): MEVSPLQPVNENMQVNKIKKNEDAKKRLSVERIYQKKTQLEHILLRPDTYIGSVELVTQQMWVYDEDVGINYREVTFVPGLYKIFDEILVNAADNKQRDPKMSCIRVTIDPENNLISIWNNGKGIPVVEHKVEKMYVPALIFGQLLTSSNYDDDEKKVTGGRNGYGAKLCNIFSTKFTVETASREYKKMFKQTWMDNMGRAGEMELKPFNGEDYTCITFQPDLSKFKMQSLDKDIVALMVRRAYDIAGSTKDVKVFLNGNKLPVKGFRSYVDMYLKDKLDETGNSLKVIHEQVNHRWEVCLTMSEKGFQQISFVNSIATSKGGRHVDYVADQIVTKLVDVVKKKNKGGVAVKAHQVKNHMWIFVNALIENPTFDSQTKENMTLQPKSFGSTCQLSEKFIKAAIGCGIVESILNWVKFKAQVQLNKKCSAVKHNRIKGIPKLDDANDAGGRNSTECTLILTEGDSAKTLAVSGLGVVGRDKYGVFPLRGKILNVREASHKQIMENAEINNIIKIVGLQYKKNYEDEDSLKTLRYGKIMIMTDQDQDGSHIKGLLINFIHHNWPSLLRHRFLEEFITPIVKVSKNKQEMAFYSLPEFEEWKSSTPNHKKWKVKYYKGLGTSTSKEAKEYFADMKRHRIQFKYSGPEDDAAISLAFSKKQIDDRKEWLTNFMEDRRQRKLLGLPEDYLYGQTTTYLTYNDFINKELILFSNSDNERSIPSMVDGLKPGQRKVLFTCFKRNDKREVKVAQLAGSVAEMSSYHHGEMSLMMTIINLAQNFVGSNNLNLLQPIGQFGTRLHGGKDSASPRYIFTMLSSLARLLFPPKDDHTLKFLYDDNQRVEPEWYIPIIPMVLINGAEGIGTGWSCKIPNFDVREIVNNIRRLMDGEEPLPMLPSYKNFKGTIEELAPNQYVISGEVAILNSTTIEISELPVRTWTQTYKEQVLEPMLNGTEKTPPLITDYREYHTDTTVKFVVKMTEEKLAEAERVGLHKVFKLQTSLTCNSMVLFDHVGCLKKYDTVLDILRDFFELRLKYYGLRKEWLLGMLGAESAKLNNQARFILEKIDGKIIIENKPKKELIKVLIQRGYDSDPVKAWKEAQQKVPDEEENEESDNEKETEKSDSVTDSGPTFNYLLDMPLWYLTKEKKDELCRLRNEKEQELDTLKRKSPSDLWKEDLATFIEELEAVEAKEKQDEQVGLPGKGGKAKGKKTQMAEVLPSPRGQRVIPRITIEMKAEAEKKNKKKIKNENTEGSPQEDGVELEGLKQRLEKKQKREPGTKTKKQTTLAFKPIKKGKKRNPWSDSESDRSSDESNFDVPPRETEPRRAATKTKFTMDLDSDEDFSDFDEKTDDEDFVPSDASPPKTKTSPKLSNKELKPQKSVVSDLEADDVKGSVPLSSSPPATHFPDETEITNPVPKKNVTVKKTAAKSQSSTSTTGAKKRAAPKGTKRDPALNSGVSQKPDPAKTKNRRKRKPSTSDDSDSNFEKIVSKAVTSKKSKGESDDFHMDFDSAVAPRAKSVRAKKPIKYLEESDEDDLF
Chain of UniProt Q8NEZ2 (Q8NEZ2 whole entry, looked up): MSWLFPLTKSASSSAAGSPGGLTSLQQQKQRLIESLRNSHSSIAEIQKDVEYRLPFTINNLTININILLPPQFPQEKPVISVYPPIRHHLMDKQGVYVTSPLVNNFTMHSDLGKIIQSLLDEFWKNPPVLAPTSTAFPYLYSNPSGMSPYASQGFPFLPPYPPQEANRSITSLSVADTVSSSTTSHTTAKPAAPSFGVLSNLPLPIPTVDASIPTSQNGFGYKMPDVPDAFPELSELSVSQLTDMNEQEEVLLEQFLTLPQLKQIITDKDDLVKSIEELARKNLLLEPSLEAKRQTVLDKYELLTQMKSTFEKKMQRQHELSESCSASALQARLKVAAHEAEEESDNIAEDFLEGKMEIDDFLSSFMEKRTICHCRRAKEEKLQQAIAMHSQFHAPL
Chain of UniProt O00258 (O00258 whole entry, looked up): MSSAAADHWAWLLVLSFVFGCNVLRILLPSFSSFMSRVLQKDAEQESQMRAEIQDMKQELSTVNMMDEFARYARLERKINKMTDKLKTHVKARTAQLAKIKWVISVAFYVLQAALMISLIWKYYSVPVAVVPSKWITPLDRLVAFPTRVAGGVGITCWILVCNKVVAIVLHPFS

| Target | log2 fold change [1] | log2 fold change [2] | log2 fold change [3] | log2 fold change [4] | log2 fold change [5] | log2 fold change [6] | log2 fold change [7] | log2 fold change [8] | log2 fold change [9] | log2 fold change [10] | log2 fold change [11] | log2 fold change [12] | log2 fold change [13] | log2 fold change [14] | log2 fold change [15] | log2 fold change [16] | log2 fold change [17] | log2 fold change [18] | log2 fold change [19] | log2 fold change [20] |
| --- | --- | --- | --- | --- | --- | --- | --- | --- | --- | --- | --- | --- | --- | --- | --- | --- | --- | --- | --- | --- |
| UGDH (UniProt O60701) | 0.164 | 0.001 | 0.053 | -0.043 | 0.067 | 0.04 | 0.118 | 0.059 | -0.036 | 0.022 | -0.106 | 0.079 | 0.041 | -0.161 | 0.061 | -0.064 | 0.046 | 0.049 | -0.106 | 0.165 |
| UBAP2L isoform 1 (UniProt Q14157) | 0.016 | -0.014 | 0.011 | 0.059 | -0.05 | 0.213 | 0.074 | 0.103 | -0.248 | -0.114 | -0.034 | 0.077 | 0.009 | -0.008 | 0.022 | -0.007 | -0.062 | -0.056 | 0.034 | -0.026 |
| XPNPEP1 isoform 3 (UniProt Q9NQW7) | 0.006 | -0.121 | 0.026 | -0.023 | 0.028 | -0.009 | 0.004 | 0.038 | 0.01 | 0.068 | 0.069 | -0.023 | 0.098 | -0.076 | 0.036 | -0.053 | -0.023 | 0.007 | 0.028 | -0.015 |
| TPR (UniProt P12270) | -0.048 | 0.115 | 0.049 | 0.055 | -0.076 | 0.065 | -0.056 | -0.06 | 0.044 | 0.036 | -0.03 | 0.297 (active) | 0.013 | -0.083 | 0.017 | 0.008 | 0.349 (active) | -0.027 | 0.037 | 0.223 |
| UBLCP1 (UniProt Q8WVY7) | -0.046 | -0.001 | -0.008 | -0.013 | 0.028 | 0.181 | 0.044 | -0.034 | 0.021 | 0.028 | 0.063 | 0.068 | -0.007 | -0.034 | 0.03 | -0.06 | 0.045 | 0.062 | -0.061 | 0.126 |
| VAMP7 (UniProt P51809) | 0.035 | -0.095 | -0.005 | -0.111 | -0.072 | 0.099 | 0.033 | 0.012 | -0.005 | -0.001 | 0.021 | -0.299 (active) | 0.005 | -0.046 | -0.005 | -0.026 | 0.005 | -0.011 | -0.007 | -0.275 (active) |
| WRB (UniProt O00258) | -0.036 | -0.041 | -0.019 | -0.032 | -0.031 | -0.066 | 0.012 | 0.051 | 0.03 | 0.094 | -0.031 | 0.057 | 0.036 | -0.028 | -0.094 | -0.053 | -0.016 | 0.067 | 0.015 | 0.029 |
| TMEM63B (UniProt Q5T3F8) | -0.125 | -0.089 | -0.018 | 0.011 | -0.037 | -0.028 | -0.03 | -0.028 | 0.032 | 0.003 | -0.127 | 0.045 | -0.042 | -0.014 | -0.085 | -0.028 | -0.007 | 0.015 | -0.047 | -0.312 (active) |
| USP48 isoform 8 (UniProt Q86UV5) | 0.155 | -0.075 | 0.089 | -0.03 | 0.12 | -0.267 | 0.093 | -0.018 | 0.002 | 0.016 | 0.03 | -0.036 | 0.066 | -0.133 | 0.088 | -0.197 | 0.334 | 0.212 | -0.1 | -0.07 |
| TOP2A isoform 4 (UniProt P11388) | 0.052 | 0.486 | 0.079 | 0.24 | -0.144 | -0.029 | -0.042 | -0.4 | 0.13 | -0.071 | -0.071 | -0.157 | -0.337 | 0.559 | -0.185 | 0.158 | -0.025 | 0.015 | 0.362 | -0.376 |
| VPS37A (UniProt Q8NEZ2) | -0.046 | -0.011 | 0.107 | 0.002 | -0.054 | 0.001 | 0.05 | 0.024 | -0.035 | 0.058 | 0.035 | -0.146 | 0.092 | -0.084 | 0.044 | -0.292 | 0.057 | 0.206 | -0.017 | 0 |
| WBP4 (UniProt O75554) | 0.001 | -0.082 | -0.025 | 0.022 | -0.042 | -0.009 | 0.014 | -0.003 | 0.05 | -0.139 | -0.032 | 0.059 | 0.004 | -0.015 | 0.011 | -0.022 | -0.016 | 0.01 | 0.018 | -0.044 |
| WASHC5 (UniProt Q12768) | -0.059 | -0.017 | 0.043 | 0.034 | -0.088 | 0.083 | 0.044 | -0.021 | -0.024 | -0.05 | -0.023 | -0.133 | -0.068 | 0.053 | -0.034 | -0.002 | -0.02 | 0.032 | 0.073 | -0.093 |
| TNPO1 (UniProt Q92973) | -0.008 | -0.096 | 0.012 | -0.023 | -0.074 | -0.156 | -0.001 | -0.012 | -0.005 | -0.02 | -0.008 | -0.034 | 0.058 | -0.116 | 0.002 | -0.128 | 0.052 | 0.011 | -0.034 | -0.113 |
| TTI1 (UniProt O43156) | -0.031 | 0.081 | 0.091 | -0.097 | -0.112 | 0.02 | -0.057 | -0.019 | -0.008 | 0.049 | 0.075 | -0.143 | 0.003 | 0.059 | -0.03 | -0.119 | 0.041 | 0.033 | 0.059 | -0.204 |
| UTP4 (UniProt Q969X6) | -0.05 | -0.043 | -0.017 | -0.034 | -0.095 | 0.132 | 0 | 0.029 | -0.006 | 0.035 | -0.013 | 0.019 | 0.055 | 0.004 | 0.022 | 0.004 | 0.006 | -0.056 | 0.012 | 0.066 |
